According to PubChem BioAssay AID1053205 (Broad Institute, 2014):
Potency and affinity values are given separately. Results filed as inconclusive are left out. Calls of active or inactive are those of the source.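 The calls were made as follows: active = compounds lowering the FRET ratio whose fitted half-maximal concentration is at most twice their top tested dose; inconclusive = flat partial drop between 30 and 70 percent, or bad fit; inactive = the rest.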

Biological target: Voltage-dependent L-type calcium channel subunit alpha-1D (Homo sapiens) (UniProt Q01668)
Experiment: inhibitors of CaV1.3 ICDI-IQ binding, dose response, cell-based, HEK293, YFP-IQ/CFP-ICDI FRET, cherry-picks (AID 1053205)
Conditions: HEK293 YFP-IQ/CFP-ICDI FRET ratio, 10 min; series mostly up to 35 µM

Sequence of Voltage-dependent L-type calcium channel subunit alpha-1D (Homo sapiens) (Q01668 whole entry, looked up): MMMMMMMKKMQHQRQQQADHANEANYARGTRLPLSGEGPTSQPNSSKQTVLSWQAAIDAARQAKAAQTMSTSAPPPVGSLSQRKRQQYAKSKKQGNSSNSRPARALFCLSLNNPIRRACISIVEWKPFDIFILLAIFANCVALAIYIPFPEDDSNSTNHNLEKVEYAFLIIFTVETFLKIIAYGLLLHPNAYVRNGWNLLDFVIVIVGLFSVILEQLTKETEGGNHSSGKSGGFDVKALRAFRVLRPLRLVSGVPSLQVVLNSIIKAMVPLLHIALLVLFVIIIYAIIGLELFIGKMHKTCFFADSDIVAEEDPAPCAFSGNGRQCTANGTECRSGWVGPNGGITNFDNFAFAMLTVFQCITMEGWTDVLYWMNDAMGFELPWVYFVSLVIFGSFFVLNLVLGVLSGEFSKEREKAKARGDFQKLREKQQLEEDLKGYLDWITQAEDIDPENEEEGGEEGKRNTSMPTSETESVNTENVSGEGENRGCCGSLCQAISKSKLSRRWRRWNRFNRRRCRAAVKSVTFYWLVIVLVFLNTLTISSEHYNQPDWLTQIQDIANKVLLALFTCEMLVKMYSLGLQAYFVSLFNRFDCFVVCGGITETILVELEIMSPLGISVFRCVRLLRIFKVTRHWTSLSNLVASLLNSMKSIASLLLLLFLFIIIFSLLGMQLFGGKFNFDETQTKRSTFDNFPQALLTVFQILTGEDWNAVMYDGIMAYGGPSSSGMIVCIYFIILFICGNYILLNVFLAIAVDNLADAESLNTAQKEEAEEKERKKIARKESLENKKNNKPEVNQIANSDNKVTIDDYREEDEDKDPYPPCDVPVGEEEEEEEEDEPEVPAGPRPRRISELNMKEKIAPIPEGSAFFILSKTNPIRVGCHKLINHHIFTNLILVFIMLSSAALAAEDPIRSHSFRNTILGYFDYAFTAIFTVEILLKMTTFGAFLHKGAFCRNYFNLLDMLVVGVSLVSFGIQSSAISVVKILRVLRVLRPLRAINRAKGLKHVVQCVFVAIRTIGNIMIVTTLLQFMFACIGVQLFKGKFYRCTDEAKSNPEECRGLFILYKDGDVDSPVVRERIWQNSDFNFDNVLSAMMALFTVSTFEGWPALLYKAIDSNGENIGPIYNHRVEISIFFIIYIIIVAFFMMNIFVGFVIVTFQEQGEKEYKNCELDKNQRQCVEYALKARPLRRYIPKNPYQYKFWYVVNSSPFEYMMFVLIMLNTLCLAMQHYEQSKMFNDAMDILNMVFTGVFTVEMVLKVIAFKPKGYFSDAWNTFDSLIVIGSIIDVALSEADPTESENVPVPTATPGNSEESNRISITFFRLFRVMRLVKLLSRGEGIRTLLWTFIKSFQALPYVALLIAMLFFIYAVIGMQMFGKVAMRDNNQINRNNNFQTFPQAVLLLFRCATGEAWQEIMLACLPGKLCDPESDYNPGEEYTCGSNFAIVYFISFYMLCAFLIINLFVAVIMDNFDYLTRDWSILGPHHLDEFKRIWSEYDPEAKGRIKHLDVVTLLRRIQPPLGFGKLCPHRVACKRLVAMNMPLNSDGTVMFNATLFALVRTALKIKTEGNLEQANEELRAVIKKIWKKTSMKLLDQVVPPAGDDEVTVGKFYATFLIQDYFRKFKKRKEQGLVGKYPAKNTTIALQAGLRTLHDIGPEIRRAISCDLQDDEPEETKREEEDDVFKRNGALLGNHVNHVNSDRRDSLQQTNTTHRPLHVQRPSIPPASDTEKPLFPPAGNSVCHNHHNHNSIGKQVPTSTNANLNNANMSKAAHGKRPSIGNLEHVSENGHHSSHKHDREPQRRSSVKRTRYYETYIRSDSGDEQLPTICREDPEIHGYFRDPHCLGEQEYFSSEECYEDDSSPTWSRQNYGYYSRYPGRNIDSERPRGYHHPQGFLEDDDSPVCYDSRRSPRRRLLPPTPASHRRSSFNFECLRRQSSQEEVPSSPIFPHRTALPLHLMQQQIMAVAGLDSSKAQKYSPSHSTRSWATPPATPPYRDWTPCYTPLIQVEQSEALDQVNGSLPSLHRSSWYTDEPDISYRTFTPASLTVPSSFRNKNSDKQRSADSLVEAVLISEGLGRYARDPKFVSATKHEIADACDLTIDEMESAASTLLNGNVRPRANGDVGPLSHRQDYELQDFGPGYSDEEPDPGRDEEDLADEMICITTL

outcome, inactive:
COc1ccc(C2CC(c3ccccc3)=NN2c2ccc(C(N)=O)cc2)cc1 (centres undefined), CCc1nnc(NC(=O)c2ccc(-c3ccccc3F)o2)s1, CCC(=O)NCCCNc1nc2c(C)cccc2cc1C#N, c1ccc(-c2cn3nc4c(nc3n2)CCCC4)cc1, CC1(C)CC(=O)C2=C(C1)OC(N)=C(C#N)[C@@H]2c1ccccc1[N+](=O)[O-], Nc1ccc(C#Cc2ccc3c(=O)c4ccccc4oc3c2)cc1, Cc1cc2c(C)cc(=O)oc2c2c1NCCC2, Cn1nc(-c2ccc(Cl)cc2)c2cc(C(=O)N3CCN(c4ccccc4)CC3)sc21, CCC(=O)N1C(C(=O)NCc2ccc(OC)cc2)CSC1c1ccc(OC)cc1 (centres undefined), c1ccc2cc3c(NCCN4CCOCC4)ccnc3cc2c1, N#Cc1ccc(/C=C\c2nccc3c2[nH]c2ccccc23)cc1, O=c1oc2cc(O)ccc2cc1-c1nc2ccccc2o1, Cc1noc(C)c1-c1ccc(C(=O)NCCc2ccccc2)c2occc12, COc1ccc(CCNC(=O)CSc2cn(Cc3cccc(C)c3)c3ccccc23)cc1OC, S=C(NCC1CCCO1)N1CCN(Cc2ccccc2Cl)CC1 (centres undefined), COc1ccccc1C1C2=C(CC(C)(C)CC2=O)N(CC(=O)O)C2=C1C(=O)CC(C)(C)C2, Cc1ccc(NC(=O)Nc2ccnc(-c3cccnc3)n2)cc1, CSc1ccc(Cn2c(C)c(C(=O)NCc3cccc(Cl)c3)sc2=O)cc1, CSc1ccc(Cl)c(C(=O)N2CCOc3ccccc32)c1
